From the supplement of paper PMC8007513
Where a name gives a salt, the structure may show the parent alone. ± gives the standard error. Hit rate of the full screen: of about 1,300 compounds, about 130 (10%) showed an effect of 50% or more. The sample as a whole holds a higher share of strong results than the screen did.

Test system: Trichoderma virens ATCC 9645
Experiment: growth yield (OD600) with compound + IPBC relative to untreated control; higher = less growth inhibition
Conditions: compound concentration: 100 uM, IPBC concentration: 200 ng/ml
Procedure, shortened: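 Spores of Trichoderma virens ATCC 9645, taken from potato dextrose agar plates grown for 7 days, were suspended at 15,000 spores ml^−1 in potato dextrose broth. In 96-well plates, 100 μl aliquots held library compounds at 100 μM final, either alone or together with a biocide at 200 ng ml^−1, and were grown at 30 °C. A BioTek EL800 read OD600 at 40 h and 72 h. Growth values are given relative to the control lacking both agents and are means of duplicate screens.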

Structure (SMILES)	growth yield (40 h) [%]	growth yield (72 h) [%]
COc1cc2nc(N3CCN(C(=O)c4ccco4)CC3)nc(N)c2cc1OC [Prazosin hydrochloride] + CCCCNC(=O)OCC#CI [3-iodo-2-propynyl butylcarbamate (IPBC)]	84.82 ± 0.32	92.6 ± 1.1
O=C(CCCCCCC(=O)Nc1ccccc1)NO [Vorinostat] + CCCCNC(=O)OCC#CI [3-iodo-2-propynyl butylcarbamate (IPBC)]	107 ± 9.5	99.5 ± 3.9
CN(C)CCOC(c1ccc(Cl)cc1)c1ccccn1 (stereo not given) [Carbinoxamine maleate salt] + CCCCNC(=O)OCC#CI [3-iodo-2-propynyl butylcarbamate (IPBC)]	103 ± 9.4	102 ± 4.9
CC(CN(C)C)CN1c2ccccc2Sc2ccccc21 (stereo not given) [Trimeprazine tartrate] + CCCCNC(=O)OCC#CI [3-iodo-2-propynyl butylcarbamate (IPBC)]	71.5 ± 3.8	92 ± 3.9
Oc1c(Cl)cc(Cl)c(Cl)c1Cc1c(O)c(Cl)cc(Cl)c1Cl [Hexachlorophene] + CCCCNC(=O)OCC#CI [3-iodo-2-propynyl butylcarbamate (IPBC)]	19.4 ± 4.8	80.2 ± 2.6
COc1ccc2[nH]cc(CCNC(C)=O)c2c1 [Melatonin] + CCCCNC(=O)OCC#CI [3-iodo-2-propynyl butylcarbamate (IPBC)]	82.9 ± 4.1	92.3 ± 4
CC(=O)N[C@@H](CC(C)C)C(=O)O [N-Acetyl-L-leucine] + CCCCNC(=O)OCC#CI [3-iodo-2-propynyl butylcarbamate (IPBC)]	86.57 ± 0.16	93.8 ± 2.3
COc1ccccc1OCC(O)CN1CCN(CC(=O)Nc2c(C)cccc2C)CC1 (stereo not given) [Ranolazine] + CCCCNC(=O)OCC#CI [3-iodo-2-propynyl butylcarbamate (IPBC)]	89.7 ± 2.4	94.2 ± 2.7
OCCN1CCN(CC/C=C2/c3ccccc3Sc3ccc(Cl)cc32)CC1 [Zuclopenthixol dihydrochloride] + CCCCNC(=O)OCC#CI [3-iodo-2-propynyl butylcarbamate (IPBC)]	4.92 ± 0.16	3.57 ± 0.21
CN1CCCCC1CCN1c2ccccc2Sc2ccc([S+](C)[O-])cc21 (stereo not given) [Mesoridazine besylate] + CCCCNC(=O)OCC#CI [3-iodo-2-propynyl butylcarbamate (IPBC)]	72.6 ± 2.4	89.25 ± 0.52
COc1ccc2c(c1)N(C[C@H](C)CN(C)C)c1ccccc1S2 [Methotrimeprazine maleat salt] + CCCCNC(=O)OCC#CI [3-iodo-2-propynyl butylcarbamate (IPBC)]	76.4 ± 1.4	92.61 ± 0.32
CSc1ccc2c(c1)N(CCC1CCCCN1C)c1ccccc1S2 (stereo not given) [Thioridazine hydrochloride] + CCCCNC(=O)OCC#CI [3-iodo-2-propynyl butylcarbamate (IPBC)]	3.81 ± 0.64	2.94 ± 0.21
C[C@]12CC[C@@H]3c4ccc(OS(=O)(=O)O)cc4CC[C@H]3[C@@H]1CCC2=O [Estropipate] + CCCCNC(=O)OCC#CI [3-iodo-2-propynyl butylcarbamate (IPBC)]	87 ± 1.6	89.7 ± 2
CN(C)CC/C=C1\c2ccccc2CSc2ccccc21 [Dosulepin hydrochloride] + CCCCNC(=O)OCC#CI [3-iodo-2-propynyl butylcarbamate (IPBC)]	77.5	99 ± 1.1
CO/N=C1\CN(c2nc3c(cc2F)c(=O)c(C(=O)O)cn3C2CC2)CC1CN (stereo not given) [Gemifloxacin mesylate] + CCCCNC(=O)OCC#CI [3-iodo-2-propynyl butylcarbamate (IPBC)]	103 ± 17	104 ± 11
OCCN1CCN(CCCN2c3ccccc3C=Cc3ccccc32)CC1 [Opipramol dihydrochloride] + CCCCNC(=O)OCC#CI [3-iodo-2-propynyl butylcarbamate (IPBC)]	69.57 ± 0.64	92.4 ± 3
O=C1CCC(N2C(=O)c3ccccc3C2=O)C(=O)N1 (stereo not given) [Thalidomide] + CCCCNC(=O)OCC#CI [3-iodo-2-propynyl butylcarbamate (IPBC)]	95.3 ± 3.2	101 ± 4.4
CC(C)CC(=O)N[C@H](C(=O)N[C@H](C(=O)N[C@@H](CC(C)C)[C@@H](O)CC(=O)N[C@@H](C)C(=O)N[C@@H](CC(C)C)[C@@H](O)CC(=O)O)C(C)C)C(C)C [Pepstatin A] + CCCCNC(=O)OCC#CI [3-iodo-2-propynyl butylcarbamate (IPBC)]	96.4 ± 11	103 ± 6.7
CN1CCC[C@@H]1CCO[C@](C)(c1ccccc1)c1ccc(Cl)cc1 [Clemastine fumarate] + CCCCNC(=O)OCC#CI [3-iodo-2-propynyl butylcarbamate (IPBC)]	53.2 ± 1.8	92.4 ± 0.94
CC(C)(C)NC[C@H](O)COc1ccccc1C1CCCC1 [Penbutolol sulfate] + CCCCNC(=O)OCC#CI [3-iodo-2-propynyl butylcarbamate (IPBC)]	74.8 ± 6.2	91.56 ± 0.73
OCCN1CCN(CCCN2c3ccccc3Sc3ccc(Cl)cc32)CC1 [Perphenazine] + CCCCNC(=O)OCC#CI [3-iodo-2-propynyl butylcarbamate (IPBC)]	4.29 ± 0.48	2.94 ± 0.42
CC(C)(C)NCC(O)COc1cccc2c1CC(O)C(O)C2 (stereo not given) [Nadolol] + CCCCNC(=O)OCC#CI [3-iodo-2-propynyl butylcarbamate (IPBC)]	102 ± 19	100 ± 10
N[C@@H]1CONC1=O [D-cycloserine] + CCCCNC(=O)OCC#CI [3-iodo-2-propynyl butylcarbamate (IPBC)]	86.2 ± 1.1	90.3 ± 1.8
CN(C)CCOC1=Cc2ccccc2Sc2ccc(Cl)cc21 [Zotepine] + CCCCNC(=O)OCC#CI [3-iodo-2-propynyl butylcarbamate (IPBC)]	38.6 ± 0.16	97.7
c1ccc2[nH]c(-c3cscn3)nc2c1 [Tiabendazole] + CCCCNC(=O)OCC#CI [3-iodo-2-propynyl butylcarbamate (IPBC)]	4.7652 ± 1.4e-15	3.3561 ± 1.3e-15

Structure (SMILES)	growth yield (40 h) [%]	growth yield (72 h) [%]
C[C@]12CCC(=O)C(O)=C1CC[C@@H]1[C@@H]2CC[C@]2(C)C(=O)CC[C@@H]12 [Formestane] + CCCCNC(=O)OCC#CI [3-iodo-2-propynyl butylcarbamate (IPBC)]	71.5 ± 3.8	91.2 ± 1.1
CN[C@@H]1[C@H](O[C@H]2[C@H](O[C@H]3[C@H](O)[C@@H](O)[C@H](N=C(N)N)[C@@H](O)[C@@H]3N=C(N)N)O[C@@H](C)[C@]2(O)C=O)O[C@@H](CO)[C@H](O)[C@H]1O [Streptomycin sulfate] + CCCCNC(=O)OCC#CI [3-iodo-2-propynyl butylcarbamate (IPBC)]	101 ± 3.8	99.9 ± 1.1
CN(C)CCC=C1c2ccccc2C=Cc2ccccc21 [Cyclobenzaprine hydrochloride] + CCCCNC(=O)OCC#CI [3-iodo-2-propynyl butylcarbamate (IPBC)]	65.1	88.41 ± 0.73
CC(C)[N+](C)(CCOC(=O)C1c2ccccc2Oc2ccccc21)C(C)C [Propantheline bromide] + CCCCNC(=O)OCC#CI [3-iodo-2-propynyl butylcarbamate (IPBC)]	78.8 ± 3.2	89.1 ± 3.6
CC12CC3CC(C)(C1)CC(N)(C3)C2 [Memantine Hydrochloride] + CCCCNC(=O)OCC#CI [3-iodo-2-propynyl butylcarbamate (IPBC)]	109 ± 3	108 ± 4.2
OCCOCCN1CCN(C2=Nc3ccccc3Sc3ccccc32)CC1 [Quetiapine hemifumarate] + CCCCNC(=O)OCC#CI [3-iodo-2-propynyl butylcarbamate (IPBC)]	72.75 ± 0.64	85.7 ± 3.2
COc1ccccc1Oc1c(NS(=O)(=O)c2ccc(C(C)(C)C)cc2)nc(-c2ncccn2)nc1OCCO [Bosentan] + CCCCNC(=O)OCC#CI [3-iodo-2-propynyl butylcarbamate (IPBC)]	117 ± 2.4	114 ± 5.8
CN(C)CCCOc1nn(Cc2ccccc2)c2ccccc12 [Benzydamine hydrochloride] + CCCCNC(=O)OCC#CI [3-iodo-2-propynyl butylcarbamate (IPBC)]	65.8 ± 2.2	88.4 ± 2.2
CN1CCN(CCCN2c3ccccc3Sc3ccc(S(=O)(=O)N(C)C)cc32)CC1 [Thioproperazine dimesylate] + CCCCNC(=O)OCC#CI [3-iodo-2-propynyl butylcarbamate (IPBC)]	37.8 ± 0.95	97.1 ± 5
Cc1cccc(C)c1NC(=O)CN1CCN(CCCC(c2ccc(F)cc2)c2ccc(F)cc2)CC1 [Lidoflazine] + CCCCNC(=O)OCC#CI [3-iodo-2-propynyl butylcarbamate (IPBC)]	10.3 ± 1.1	78.6 ± 7.7
CCOC(=O)[C@@](C)(N)Cc1ccc(O)c(O)c1 [Methyldopate hydrochloride] + CCCCNC(=O)OCC#CI [3-iodo-2-propynyl butylcarbamate (IPBC)]	110 ± 6	106 ± 6.2
CN(C)CCCN1c2ccccc2Sc2ccc(Cl)cc21 [Chlorpromazine hydrochloride] + CCCCNC(=O)OCC#CI [3-iodo-2-propynyl butylcarbamate (IPBC)]	52.4 ± 4.1	87.2 ± 2.2
O=C(O)Cc1ccccc1Nc1c(Cl)cccc1Cl [Diclofenac sodium] + CCCCNC(=O)OCC#CI [3-iodo-2-propynyl butylcarbamate (IPBC)]	44.79 ± 0.32	74.7 ± 1.5
CN(C)CC/C=C1/c2ccccc2Sc2ccc(Cl)cc21 [Chlorprothixene hydrochloride] + CCCCNC(=O)OCC#CI [3-iodo-2-propynyl butylcarbamate (IPBC)]	24.5 ± 7.9	83.6 ± 8.9
CCCCCNC(=N)N/N=C/c1c[nH]c2ccc(OC)cc12 [Tegaserod maleate] + CCCCNC(=O)OCC#CI [3-iodo-2-propynyl butylcarbamate (IPBC)]	5.4	5.24 ± 0.21
O=C1NCN(c2ccccc2)C12CCN(CCCC(c1ccc(F)cc1)c1ccc(F)cc1)CC2 [Fluspirilen] + CCCCNC(=O)OCC#CI [3-iodo-2-propynyl butylcarbamate (IPBC)]	99.4 ± 6.3	118 ± 4.2
CC(=O)Nc1ccc(O)cc1 [Acetaminophen] + CCCCNC(=O)OCC#CI [3-iodo-2-propynyl butylcarbamate (IPBC)]	105 ± 20	103 ± 14
CC(C)C(=O)OCC(=O)[C@@]12O[C@H](C3CCCCC3)O[C@@H]1C[C@H]1[C@@H]3CCC4=CC(=O)C=C[C@]4(C)[C@H]3[C@@H](O)C[C@@]12C [Ciclesonide] + CCCCNC(=O)OCC#CI [3-iodo-2-propynyl butylcarbamate (IPBC)]	107 ± 6.8	103 ± 5.8
Clc1ccc2c(c1)C(N1CCNCC1)=Nc1ccccc1O2 [Amoxapine] + CCCCNC(=O)OCC#CI [3-iodo-2-propynyl butylcarbamate (IPBC)]	81.3 ± 6	99.9 ± 7
O=C(O)COC(=O)Cc1ccccc1Nc1c(Cl)cccc1Cl [Aceclofenac] + CCCCNC(=O)OCC#CI [3-iodo-2-propynyl butylcarbamate (IPBC)]	79.9 ± 0.48	95.9 ± 1.7
CN1CCN(CCCN2c3ccccc3Sc3ccc(Cl)cc32)CC1 [Prochlorperazine dimaleate] + CCCCNC(=O)OCC#CI [3-iodo-2-propynyl butylcarbamate (IPBC)]	3.18	2.73 ± 0.21
Cc1ccc(Cl)c(Nc2ccccc2C(=O)O)c1Cl [Meclofenamic acid sodium salt monohydrate] + CCCCNC(=O)OCC#CI [3-iodo-2-propynyl butylcarbamate (IPBC)]	71.3 ± 1.4	85.3 ± 1.8
O=c1n(CCCN2CCN(c3cccc(Cl)c3)CC2)nc2ccccn12 [Trazodone hydrochloride] + CCCCNC(=O)OCC#CI [3-iodo-2-propynyl butylcarbamate (IPBC)]	51 ± 1.1	86.1 ± 0.94
CN(C)CCCN1c2ccccc2CCc2ccc(Cl)cc21 [Clomipramine hydrochloride] + CCCCNC(=O)OCC#CI [3-iodo-2-propynyl butylcarbamate (IPBC)]	59.6 ± 1.4	93.2 ± 2
CNCC(O)c1ccc(OC(=O)C(C)(C)C)c(OC(=O)C(C)(C)C)c1 (stereo not given) [Dipivefrin hydrochloride] + CCCCNC(=O)OCC#CI [3-iodo-2-propynyl butylcarbamate (IPBC)]	79.4 ± 1.3	88.83 ± 0.1
